PubChem BioAssay (NCI)
Compounds without any hit were thinned out: in the full panel of roughly 83,000, 20% have a hit.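 Negative percent growth values reflect cell death: -40 means 40% of the cells present at the start died, and -100 means all died.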 Values without a mark were called inactive. Active and inactive are the calls of the source. The calls were made as follows: active = growth percent below 10; inactive = the rest.

What was measured:
Test in all cases: NCI-60 one-dose screen, 48 h (100 = growth as untreated, 0 = no growth, -100 = all killed)
Details in all cases: 10 µM unless noted
SK-MEL-2 melanoma = system: SK-MEL-2 melanoma
EKVX NSCLC = system: EKVX NSCLC
SN12C renal = system: SN12C renal
UO-31 renal = system: UO-31 renal
TK-10 renal = system: TK-10 renal
ACHN renal = system: ACHN renal
CAKI-1 renal = system: CAKI-1 renal
A498 renal = system: A498 renal
CCRF-CEM leukemia = system: CCRF-CEM leukemia
MOLT-4 leukemia = system: MOLT-4 leukemia
SR leukemia = system: SR leukemia
RPMI-8226 leukemia = system: RPMI-8226 leukemia
OVCAR-8 ovarian = system: OVCAR-8 ovarian
OVCAR-5 ovarian = system: OVCAR-5 ovarian
OVCAR-4 ovarian = system: OVCAR-4 ovarian
SK-OV-3 ovarian = system: SK-OV-3 ovarian
IGROV1 ovarian = system: IGROV1 ovarian
OVCAR-3 ovarian = system: OVCAR-3 ovarian
HS 578T breast = system: HS 578T breast
NCI/ADR-RES ovarian = system: NCI/ADR-RES ovarian

Structure (SMILES)	growth (SK-MEL-2 melanoma)	growth (EKVX NSCLC)	growth (SN12C renal)	growth (UO-31 renal)	growth (TK-10 renal)	growth (ACHN renal)	growth (CAKI-1 renal)	growth (A498 renal)	growth (CCRF-CEM leukemia)	growth (MOLT-4 leukemia)	growth (SR leukemia)	growth (RPMI-8226 leukemia)	growth (OVCAR-8 ovarian)	growth (OVCAR-5 ovarian)	growth (OVCAR-4 ovarian)	growth (SK-OV-3 ovarian)	growth (IGROV1 ovarian)	growth (OVCAR-3 ovarian)	growth (HS 578T breast)	growth (NCI/ADR-RES ovarian)
Cc1ccc(C2=NN(c3nc(-c4cc5ccccc5oc4=O)cs3)C(c3ccc(C)cc3)C2)cc1 (stereo not given)	104%	93.6%	104%	68%	163%	102%	88.2%	127%	101%	98.5%	102%	98.6%	106%	126%	99.1%	80.3%	104%	109%	101%	101%
Cc1occc1C(=O)NN1C(=O)/C(=C/C=C/c2ccc([N+](=O)[O-])o2)SC1=S	-71.8% (active)	-52.1% (active)	-88.1% (active)	-96.3% (active)	-49.7% (active)	-100% (active)	-59.7% (active)	95.3%	0.965% (active)	5.26% (active)	5.76% (active)	-8.57% (active)	-53.9% (active)	-93.3% (active)	-85% (active)	20.1%	-87.6% (active)	-100% (active)	19.4%	-6.81% (active)
CCCCn1c(O)c(N=Nc2nc(-c3cc4ccccc4oc3=O)cs2)c2cc(Br)ccc21	116%	97.1%	101%	85%	115%	106%	102%	103%	104%	107%	103%	108%	113%	96.2%	111%	124%	114%	99.1%	108%	102%
CCCCc1c(Nn2cnnn2)no[n+]1[O-]	80.1%	54.2%	42.4%	28.4%	96.5%	54.9%	39.5%	79.2%	31.6%	23%	36.9%	45.8%	42.1%	83.2%	55%	88.8%	35.8%	51.4%	58.6%	58.2%
C=C1CCC2C3(C)COC(c4cccc(F)c4)OC3CCC2(C)C1C/C=C1/C(=O)OCC1O (stereo not given)	-50.6% (active)	23.1%	4.14% (active)	-63.2% (active)	-6.05% (active)	-89.6% (active)	11%	118%	16%	7.01% (active)	9.74% (active)	10.5%	-52.2% (active)	22.1%	-0.215% (active)	60.5%	-24% (active)	-71.8% (active)	15.9%	-18% (active)
Nc1nnc(-c2c[nH]c3ccc(Br)cc23)c(-c2c[nH]c3ncc(Br)cc23)n1	-33.2% (active)	46.6%	46.5%	42.1%	33.1%	29.6%	21%	17.6%	13.4%	2.51% (active)	23.6%	19.6%	34.3%	59%	33.6%	37.6%	22%	62.4%	48.8%	78.6%
C#CCOc1cc(N(CC)CC)ccc1C(C(=O)NC(C)(C)C)N(C(=O)C1CCc2cc(F)ccc2O1)c1cc(C)cc(C)c1 (stereo not given)	-14.6% (active)	33.3%	30.9%	23.2%	50.3%	22.7%	27.9%	45.8%	36.3%	16%	20.4%	17.6%	34.1%	49.7%	36.8%	46.7%	61.9%	30.5%	53.7%	41.9%
CCOC(=O)C1=C(N)N(c2ccccc2)C2=C(C(=O)CC(C)(C)C2)C1c1ccc([N+](=O)[O-])cc1 (stereo not given)	97.2%	86.4%	98.4%	95.7%	113%	87.9%	68.4%	114%	89.1%	78.3%	66.4%	82.6%	103%	101%	97.3%	105%	108%	121%	100%	98.2%
COc1ccc(NC(=O)Nc2ccc(OCc3ccc(F)cc3)cc2)cc1	96.8%	74.2%	55.7%	26.3%	82.4%	42.2%	66.6%	80.3%	83.7%	94.8%	78.7%	88.7%	40.2%	72.9%	20%	76.2%	78.1%	58.5%	29.4%	51.2%
CC(=O)Nc1cccc(-c2nc3cc(-c4ccc(O)cc4)ccc3n2C)c1	52.6%	35.1%	43.8%	38.4%	59%	16%	38.5%	86.8%	28.3%	9.2% (active)	59%	28.4%	22.2%	93.6%	20.9%	77.5%	51.7%	31.3%	56.1%	65.2%
O=C(Cn1c(/C=C/c2ccccc2)nc2ccccc2c1=O)Nc1ccccc1	94.7%	124%	31%	24.7%	75.6%	1.89% (active)	8.48% (active)	-29.9% (active)	71.4%	73%	80.3%	90.2%	44.4%	96.1%	-0.268% (active)	61.4%	107%	78.3%	82.5%	57.9%
Cc1ccccc1[C@H]1C(C(=O)c2ccc(Cl)cc2)C2(N[C@@H]1c1ccccc1)C(=O)Nc1ccccc12 (stereo not given in full)	-76.3% (active)	-15.6% (active)	-94.9% (active)	0.424% (active)	-8.15% (active)	-13.9% (active)	3.96% (active)	-8.76% (active)	-13.8% (active)	-18% (active)	-17.1% (active)	-24.2% (active)	-67.9% (active)	-46.6% (active)	8.21% (active)	-3.38% (active)	5.88% (active)	-58.4% (active)	-28.8% (active)	-68.2% (active)
O=C(NN1C(=O)/C(=C/C=C/c2ccc([N+](=O)[O-])o2)SC1=S)c1ccccc1O	-86.9% (active)	-94.1% (active)	-98.2% (active)	-99.5% (active)	-87.6% (active)	-100% (active)	-100% (active)	-61.2% (active)	5.02% (active)	6.95% (active)	3.37% (active)	-4.22% (active)	-68.2% (active)	-98.8% (active)	-100% (active)	-9.85% (active)	-95.5% (active)	-100% (active)	-5.32% (active)	-0.0269% (active)
COc1cc2c(c(OC)c1OC)C(=O)CC(c1cccc(NC(=O)[C@@H](N)CC(C)C)c1)O2 (stereo not given in full)	99.3%	99.1%	84.4%	78%	115%	103%	80.6%	89.3%	97.6%	96.1%	66.9%	108%	94.9%	112%	102%	109%	107%	97.9%	88.4%	99.8%
O=c1oc2ccccc2cc1-c1csc(N2N=C(c3ccccc3)CC2c2ccc(N3CCOCC3)cc2)n1 (stereo not given)	101%	96.1%	107%	73.8%	159%	99.2%	90.6%	153%	96.6%	95.9%	94.5%	102%	104%	132%	105%	69.9%	123%	117%	105%	105%
